Consider 40 molecules from PubChem BioAssay (NCATS).

Results filed as inconclusive are left out. Activity calls are given as the source filed them. The call rests on the fitted dose curve; in most records, active means well fitted cell-killing curve with a large enough effect; inconclusive means small, poorly fitted or top-dose-only effect, or effect the other way; inactive means no such curve, though single readings can be large or run the other way. Starred links: 1 amine or outer side, 2 acyl side, 3 side chain; linkers in the order of their positions; H or OH if unused. Positions of bridges follow the written chain, without caps; N, C: chain ends. Non-standard residues stand in square brackets, D forms with d. Residues, ends and D or L forms follow the SMILES beside them. Chains are numbered I, II in the order given. *: point of attachment. Actinocin(9to1) = Cc1c2oc3c(C)ccc(C(=O)[*:1])c3nc-2c(C(=O)[*:2])c(N)c1=O; NMeV = CN[CH](C(=O)O)C(C)C; Cbz = O=C(OCc1ccccc1)*; Sar = CNCC(=O)O
Potency means the concentration at half of the fitted maximal effect.

The experiment in a line: Quantitative High-Throughput drug screen in 47 multiple myeloma cell lines against the NCATS MIPE library collection: KMS20_JCRB cell viability assay (AID 1918973). Further: nearly all actives have a fitted effect of over 45% in size. To be noted: CellTiter-Glo ATP, 48 h; series mostly up to 45.8 µM; viability (% of DMSO): at the top concentration. From the text:
PI: Beverly A. Mock Ph.D.
Laboratory of Cancer Biology and Genetics,
Center for Cancer Research, National Cancer Institute,
National Institute of Health, Bethesda, Maryland
Drug resistance and disease progression are common in multiple myeloma (MM) patients, underscoring the need for new therapeutic combinations. […] We hypothesized that effective combinations would reduce MYC expression and enhance p16 activity. […] These preclinical data identify potentially useful drug combinations for evaluation in drug-resistant MM and reveal potential mechanisms of combined drug sensitivity.
Described herein is the primary MIPE qHTS used to cherrypick compounds. Validated compounds were then further tested for potential synergistic activiy.
[1] Peat TJ, Gaikwad SM, Dubois W, Gyabaah-Kessie N, Zhang S, Gorjifard S, Phyo Z, Andres M, Hughitt VK, Simpson RM, Miller MA, Girvin AT, Taylor A, Williams D, D'Antonio N, Zhang Y, Rajagopalan A, Flietner E, Wilson K, Zhang X, Shinn P, Klumpp-Thomas C, McKnight C, Itkin Z, Chen L, Kazandijian D, Zhang J, Michalowski AM, Simmons JK, Keats J, Thomas CJ, Mock BA. Drug combinations identified by high-throughput screening promote cell cycle transition and upregulate Smad pathways in myeloma. Cancer Lett. 2023 Aug 1;568:216284. doi: 10.1016/j.canlet.2023.216284. Epub 2023 Jun 24. PMID: 37356470; PMCID: PMC10408729.
SEQUENCE No. (e.g., 1, 2, 3, etc.); […] (e.g., Cells, Incubation, Reagent, etc.); VALUE and DESCRIPTION.
1; Cells; 5 uL; white, solid bottom 1536-well Greiner assay plate.
2; Compounds; 23 nL; Kalypsis pin tool (Wako USA) equipped with a 1536-well pin head to transfer to the assay plates.
3; Incubation; 48 hours; 37C incubation.
4; Reagent;5uL; CellTiter Glo (Promega).
5; Detector; 425V; Luminescence; Viewlux PerkinElmer.
NOTES (numbers refer to Sequence numbers above)
1. The cell-based screening methods employed in this study were like those previously published. Briefly, the corresponding myeloma cell lines were screened in 1,536-well plates with 500 cells, 5-uL per well for inhibition of cell viability (assessed by measuring ATP levels with CellTiterGlo).
2. NCATS MIPE 4.0 library of approved and investigational drugs were added using the Kalypsis pin tool. Wells treated with DMSO only for 100% viability and media only wells for 0% viability were used as controls.
3. The assay plates were covered and incubated for 48 hours in a 37C, 5% CO2 incubator with controlled humidity.
4. After 48 hours, CellTilter-GloTM luminescent substrate mix (Promega) reagent was added to the assay plate and plates we incubated for 5 min at room temperature.
5. Signal was measured as median relative luminescence units on a ViewLux (PerkinElmer) multiplate reader.
[1] Heske CM, Davis MI, Baumgart JT, Wilson K, Gormally MV, Chen L, Zhang X, Ceribelli M, Duveau DY, Guha R, Ferrer M, Arnaldez FI, Ji J, Tran HL, Zhang Y, Mendoza A, Helman LJ, Thomas CJ. Matrix Screen Identifies Synergistic Combination of PARP Inhibitors and Nicotinamide Phosphoribosyltransferase (NAMPT) Inhibitors in Ewing Sarcoma. Clin Cancer Res. 2017 Dec 1;23(23):7301-7311. doi: 10.1158/1078-0432.CCR-17-1121. Epub 2017 Sep 12. PMID: 28899971; PMCID: PMC6636827.
A general note: Cellular ATP, detected with luciferase, serves as a proxy for viable cell number.
For the molecule `CC(=O)O[C@H]1C[C@@H]2CC[C@H]3[C@H]4C[C@H]([N+]5(C)CCCCC5)[C@@H](OC(C)=O)[C@@]4(C)CC[C@@H]3[C@@]2(C)C[C@H]1[N+]1(C)CCCCC1`, the “viability (% of DMSO)” value is 160% (inactive).

As to `CC(C)(C)[N+]([O-])=Cc1ccc(S(=O)(=O)O)cc1S(=O)(=O)O`, the “viability (% of DMSO)” value is 75.8% (inactive).

As to `Cc1c2oc3c(C)ccc(C(=O)NC4C(=O)NC(C(C)C)C(=O)N5CCCC5C(=O)N(C)CC(=O)N(C)C(C(C)C)C(=O)OC4C)c3nc-2c(C(=O)NC2C(=O)NC(C(C)C)C(=O)N3CCCC3C(=O)N(C)CC(=O)N(C)C(C(C)C)C(=O)OC2C)c(N)c1=O` (stereo not given) (I: TVP[Sar][NMeV] / II: TVP[Sar][NMeV]; ester I:1-I:C, II:1-II:C; linker I:N-II:N via Actinocin(9to1); configuration not given here), the “viability (% of DMSO)” value was 3.44% (inactive).

Consider `N#Cc1c(C2CCNCC2)cc(-c2c(O)cccc2OCC2CC2)nc1N`, for which the Potency was 23500 nM (active).

In the case of `COC(=O)[C@@H]1CC2=CC(=O)CC[C@]2(C)[C@@]23O[C@@H]2C[C@@]2(C)[C@H](CC[C@@]24CCC(=O)O4)[C@@H]13`, the “viability (% of DMSO)” value is 114% (inactive).

As for `COc1cc([C@@H]2c3cc4c(cc3[C@@H](O[C@@H]3O[C@@H]5CO[C@@H](c6cccs6)O[C@@H]5[C@H](O)[C@@H]3O)[C@H]3COC(=O)[C@H]23)OCO4)cc(OC)c1O`, the Potency was 418 nM (active).

In the case of `CCOc1cc2c(c(F)c1OCC)C(=N)N(CC(=O)c1cc(N3CCOCC3)c(OC)c(C(C)(C)C)c1)C2`, the Potency is 9350 nM (active).

For `Oc1cc(-c2nc(-c3ccccc3)[nH]c2-c2ccncc2)ccc1Cl`, the Potency was 8330 nM (active).

Consider `CC(C)(O)CC[C@@H](O)[C@](C)(O)[C@H]1CC[C@@]2(O)C3=CC(=O)[C@@H]4C[C@@H](O)[C@@H](O)C[C@]4(C)[C@@H]3CC[C@]12C`, for which the “viability (% of DMSO)” value is 80.5% (inactive).

Turning to `Cc1cnc(NC(=O)Nc2cc(Br)c(C)cc2OC[C@@H]2CNCCO2)cn1`, the Potency is 5260 nM (active).

With `c1cncc(CN2CCC(n3ncc4c(N5CCOCC5)nc(-c5ccc6[nH]ccc6c5)nc43)CC2)c1`, the Potency is 1180 nM (active).

As for `N#CC(=C(O)c1ccc(Cl)cc1Cl)c1nc2cc(Cl)ccc2c(=O)[nH]1`, the “viability (% of DMSO)” value was 114% (inactive).

Turning to `CC(C)C[C@@H](C=O)NC(=O)[C@H](CC(C)C)NC(=O)[C@H](CC(C)C)NC(=O)OCc1ccccc1` (Cbz-Leu-Leu-Leu-aldehyde), the Potency is 526 nM (active).

With `Cn1cc(C2=C(c3c4n(c5ccccc35)CCC(CN)C4)C(=O)NC2=O)c2ccccc21` (stereo not given), the Potency was 6620 nM (active).

In the case of `CN[C@@H]1C[C@H]2O[C@@](C)([C@H]1OC)n1c3ccccc3c3c4c(c5c6ccccc6n2c5c31)C(=O)N[C@H]4O`, the Potency is 148 nM (active).

Take `CCC(C=C[C@@H]1OC(=O)C=C[C@H]1C)=C[C@H](C)CC=CC(C)=C[C@@H](C)C(=O)[C@@H](C)[C@H](O)[C@@H](C)CC(C)=CC(=O)O`: the Potency is 8.8 nM (active).

As for `Cc1cnc(Nc2ccc(N3CCN(C)CC3)cc2)nc1Nc1cccc(S(=O)(=O)NC(C)(C)C)c1`, the Potency was 7430 nM (active).

On to `CC(C=CC1=C(C)CCCC1(C)C)=CC=CC(C)=CC(=O)Nc1ccc(O)cc1`, for which the Potency is 15200 nM (active).

Take `CNC(=O)c1cccc(-c2ccc3c(N4CCOC[C@H]4C)nc(N4CCOC[C@H]4C)nc3n2)c1`: the Potency was 93.5 nM (active).

With `COc1cc(OC)c(C=CS(=O)(=O)Cc2ccc(OC)c(NCC(=O)O)c2)c(OC)c1`, the Potency was 1180 nM (active).

In the case of `O=C1CSC(=O)N1C(CCc1ccncc1)COc1ccc(-c2cccc([N+](=O)[O-])c2)cc1` (stereo not given), the Potency is 10500 nM (active).

Consider `Cn1c(Nc2ccc(C(F)(F)F)cc2)nc2cc(Oc3ccnc(-c4ncc(C(F)(F)F)[nH]4)c3)ccc21`, for which the Potency was 11800 nM (active).

Take `CCc1cnn2c(NCc3ccc[n+]([O-])c3)cc(N3CCCC[C@@H]3CCO)nc12`: the Potency was 20.9 nM (active).

Regarding `COc1ccc(Nc2cc(-c3cnc(N)nc3)nc(N3CCOCC3)n2)cn1`, the Potency was 4180 nM (active).

As for `CC(C)N1[N]C(=C2C=c3cc(O)ccc3=N2)c2c(N)ncnc21`, the Potency is 743 nM (active).

As to `CC[C@H]1OC(=O)[C@H](C)[C@@H](O[C@H]2C[C@@](C)(OC)[C@@H](O)[C@H](C)O2)[C@H](C)[C@@H](O[C@@H]2O[C@H](C)C[C@H](N(C)C)[C@@H]2O)[C@](C)(OC)C[C@@H](C)C(=O)[C@H](C)[C@@H](O)[C@]1(C)O`, the “viability (% of DMSO)” value is 95.2% (inactive).

For `CN(N=O)C(=O)N[C@H]1C(O)OC(CO)[C@@H](O)[C@H]1O` (stereo not given in full), the “viability (% of DMSO)” value is 77% (inactive).

For the molecule `C[C@H](NC(=O)C(C#N)=Cc1cccc(Br)n1)c1ccccc1`, the Potency is 2350 nM (active).

Turning to `COc1cc(O)c2c(c1)C1OC1C[C@H](O)[C@H](O)C(=O)C=CC[C@H](C)OC2=O` (stereo not given in full), the Potency was 1180 nM (active).

Regarding `O=C1NC(=O)C(=Cc2ccc3nccc(-c4ccncc4)c3c2)S1`, the Potency was 93.5 nM (active).

Consider `OCc1ccccc1O[C@@H]1O[C@H](CO)[C@H](O)[C@H](O)[C@H]1O`, for which the “viability (% of DMSO)” value was 122% (inactive).

As to `C=C1C(=O)O[C@H]2[C@@H]1CCC(C)=CCC[C@@]1(C)O[C@@H]21`, the Potency was 1660 nM (active).

For the molecule `Nc1ccc(C(=O)Nc2cccc(-c3nc(N4CCOCC4)c4oc5ncccc5c4n3)c2)cn1`, the Potency is 1480 nM (active).

For `c1ccc(CNc2nc(NCc3ccccc3)c3ccccc3n2)cc1`, the Potency is 8330 nM (active).

Consider `C[C@H](NCc1ccc(OCc2cccc(F)c2)cc1)C(N)=O`, for which the Potency was 2350 nM (active).

Turning to `CCOC(=O)N1CCN([N+]([O-])=NOc2ccc([N+](=O)[O-])cc2[N+](=O)[O-])CC1`, the Potency was 1180 nM (active).

For the molecule `CCc1ccc(C(=O)Nc2cc(CN3CCN(C)CC3)cc(C(F)(F)F)c2)cc1C#Cc1cnc2ccnn2c1`, the Potency is 3720 nM (active).

As to `CON=C(C(=O)N[C@@H]1C(=O)N2C(C(=O)O)=C(CSC(=O)c3ccco3)CS[C@H]12)c1csc(N)n1`, the “viability (% of DMSO)” value was 106% (inactive).

For `CCCc1nc(C(C)(C)O)c(C(=O)O)n1Cc1ccc(-c2ccccc2-c2nn[nH]n2)cc1`, the “viability (% of DMSO)” value was 129% (inactive).

Consider `CC(C)(O)Cn1c(NC(=O)c2ccc(-c3cn[nH]c3)s2)nc2cc(CN3CCOCC3)ccc21`, for which the Potency is 2960 nM (active).
